# Screening results: PubChem BioAssay, National Center for Advancing Translational Sciences (NCATS)
# NPC1 prom act = activators of NPC1 promoter; Huh7 NPC1 promoter luciferase reporter, 24 h; Potency, µM (highest dose often 9.22 µM), actives largely listed as activators; 320,000 compounds, 2.4% hits; AID 485313; note: nearly all actives have a fitted effect of over 60% in size
#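 Stable NPC1-promoter luciferase Huh7 line; cpd (DMSO) 24 h, 37 °C, 5% CO2; Amplite luciferase reagent 10 min RT; luminescence readout. qHTS format.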
# FLuc modulator = counter-screen for miR-21 project: firefly luciferase inhibitors or activators; P08659; 360,000 compounds, 6.9% hits; Potency, µM (highest dose often 57.5 µM), usual class: inhibitors; AID 588342; purified FLuc, Km substrates, luminescence inhibition; note: nearly all actives have a fitted effect of over 55% in size
# Target sequence (P08659 whole entry, looked up): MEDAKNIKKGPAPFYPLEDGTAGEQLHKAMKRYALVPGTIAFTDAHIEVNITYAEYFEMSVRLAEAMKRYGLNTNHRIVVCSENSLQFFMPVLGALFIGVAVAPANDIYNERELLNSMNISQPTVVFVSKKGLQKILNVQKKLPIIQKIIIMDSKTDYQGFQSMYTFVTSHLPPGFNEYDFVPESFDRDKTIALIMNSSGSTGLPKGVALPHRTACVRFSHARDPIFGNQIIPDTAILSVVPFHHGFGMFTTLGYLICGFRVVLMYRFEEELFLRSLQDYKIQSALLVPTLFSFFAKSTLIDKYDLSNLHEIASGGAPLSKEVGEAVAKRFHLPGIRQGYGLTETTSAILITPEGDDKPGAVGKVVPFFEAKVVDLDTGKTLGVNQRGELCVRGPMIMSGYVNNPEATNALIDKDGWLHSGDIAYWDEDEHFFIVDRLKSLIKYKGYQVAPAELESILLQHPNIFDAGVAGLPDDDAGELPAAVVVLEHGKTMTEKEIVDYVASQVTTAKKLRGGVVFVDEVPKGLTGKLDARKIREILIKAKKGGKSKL
#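 Biochemical qHTS of compounds, final roughly 60 µM downward over six points, against 10 nM purified firefly luciferase using Km concentrations of substrates (10 uM D-luciferin, 10 uM ATP) in Tris acetate pH 7.5 buffer; luminescence output.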
# SMN2 splice enh = enhancers of SMN2 splice variant expression | HEK293 SMN2-luciferase splicing reporter, luminescence, 30-36 h | Potency, µM (top dose mostly 46.1 µM), usual class: activators | 210,000 compounds, 2.8% hits | AID 1458; note: nearly all actives have a fitted effect of over 55% in size
#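 HEK293 cells carry an SMN2 […]–luciferase reporter in which exon 7 inclusion puts luciferase in frame. Cells were plated 10-12 h before compound addition, then incubated 30-36 h at 37C. ONE-Glo luminescence was read; sodium butyrate at 4.5 mM final served as control.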
# ELG1 genotox = inducers of genotoxicity in HEK293T ELG1-luciferase cells. Potency, µM (titrated, usually from 46 µM), actives largely listed as activators. 330,000 compounds, 1.3% hits. HEK293T ELG1-luciferase reporter, luminescence, 16 h; note: nearly all actives have a fitted effect of over 60% in size
#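 Reporter readout depends on ELG1 protein level, which increases with genetic stress. After 16 hr compound exposure at 37 °C, luciferase activity was quantified using ONE-Glo.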
# Rab9 prom act = activates the Rab9 promoter. Potency, µM (doses to about 9.22 µM), usual class: activators. Huh7 Rab9 promoter-luciferase reporter, luminescence, 24 h. 320,000 compounds, 2.8% hits; note: nearly all actives have a fitted effect of over 60% in size
#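 Huh7 cells stably carrying a Rab9 promoter-luciferase reporter, 1500 cells per well in OP-MEM I with 10% FBS, treated with compound 24 hours at 37C. Luciferase activity read by luminescence after 10 minutes with Amplite reagent.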
# Numbers stand for hits; – = inactive; ? = inconclusive; · = not tested or not shown; [ ] = dose if it differs, or a comment. A selection: hits, their analogues and other compounds. The true share with any hit is near 7.4%. Calls come from the whole dose curve; as a rule, active = well fitted curve in the direction sought with a large enough effect; inconclusive = small, poorly fitted or top-dose-only effect, or another doubt; inactive = no such curve, though single readings can be large; an effect the other way counts as inactive or inconclusive.
SMILES,NPC1 prom act,FLuc modulator,SMN2 splice enh,ELG1 genotox,Rab9 prom act
O=C(NC(=S)N1CCOCC1)c1cn(-c2ccccc2)nc1-c1ccccc1,–,17µM,·,–,–
CCOC(=O)c1sc(-c2ccccc2)nc1C,–,13µM,–,?,–
Cn1c(C(=O)NCCc2ccccc2)cc2cc(S(=O)(=O)N3CCCCC3)ccc21,·,–,·,·,·
O=C(NNC(=S)Nc1ccccc1Cl)c1ccccc1,2.5µM,13µM,·,?,1.6µM
Cc1ccc(-c2cc3nc(C)cc(C)n3n2)cc1,3.5µM,2.7µM,13µM,5.2µM,1.8µM
Cc1sc2nc(C)n(/N=C/N(C)C)c(=O)c2c1C,–,–,·,–,–
CCCCn1nc2cc(C(=O)NCCc3cccs3)ccc2c1OCC,?,–,–,–,–
COc1ccc(-c2noc(-c3ccccc3Cl)n2)cc1OC,3.2µM,2.7µM,5.6µM,?,2.5µM
COc1ccc(-n2nc(C(=O)NCC(=O)N3CCN(c4ccccn4)CC3)c3ccccc3c2=O)cc1Cl,–,3.01µM,?,–,?
CC(C)(C)NC(=O)c1cccc(NC(=O)CSc2ccc(Cl)cc2)c1,–,11µM,–,–,–
O=C(N/N=C/c1ccccc1O)NC12CC3CC(CC(C3)C1)C2,?,21µM,·,?,6.3µM
CCN(CC)C(=O)CSc1nc2ccc(NC(=O)CSc3nnc(N)s3)cc2s1,–,?,–,–,–
COc1cc(C(=O)Nc2scc(-c3ccc(Br)cc3)c2C(=O)O)cc(OC)c1OC,–,–,·,–,–
COc1ccc(Nc2ncc(C(=O)N3CCN(Cc4ccccc4)CC3)c3ccccc23)cc1,–,19µM,–,–,–
COc1ccccc1/C=N/NC(=O)c1cc2c(ccc3ccccc32)o1,–,19µM,·,–,–
O=C1S/C(=C\c2ccc(N3CCOCC3)o2)C(=O)N1c1ccccc1,?,?,–,?,?
O=C(N/N=C/c1ccc2c(c1)OCO2)c1ccc2c(c1)OCCO2,?,1.9µM,11µM,?,?
Cc1ccc(C(=O)COC(=O)CNC(=O)c2cccs2)cc1,·,–,–,·,·
O=C(Nc1ccccc1Cl)c1cccs1,–,?,–,–,–
CCc1ccc(NC(=O)CN2C(=O)c3cccc4cccc2c34)cc1,·,–,–,·,·
CC(=O)NC(=S)Nc1ccc(NC(=O)COc2ccc(Cl)cc2Cl)cc1,–,–,–,–,–
COc1ccc(CCNC(=O)c2cnc3ccc(C)cn3c2=O)cc1OC,·,–,–,·,·
N#CCCCC#Cc1ccc2c(c1)COc1c3ccccc3nn1-2,0.71µM,0.19µM,·,?,0.1µM
C[N+](C)(C)c1ccc([C@H](N)C(=O)O)cc1,·,·,–[9.22 µM],·,·
CCN(CC)c1ccc(-c2nn3c(-c4ccccc4OC)nnc3s2)cc1,–,19µM,–,–,–
SMILES,NPC1 prom act,FLuc modulator,SMN2 splice enh,ELG1 genotox,Rab9 prom act
CCC(=O)C1CCCN(C(=O)c2ccc3nc(-c4cccc(OC)c4)oc3c2)C1 (stereo not given),1.41µM,8.49µM,·,?,1.58µM
O=C(N/N=C/c1ccccc1OC(=O)c1ccc2c(c1)OCO2)c1cccc(F)c1,–,–,–,?,–
O=C(NCc1ccccc1)c1ccc(CSc2nc3cccnc3n2Cc2ccccc2F)cc1,·,–,·,·,·
CCOc1ccc(/C=C2\NC(=S)NC2=O)cc1,–,17µM,·,–,–
CCOc1ccc2nc(N3CCCC(C(=O)NCc4ccc(OC)cc4)C3)sc2c1 (stereo not given),·,2.4µM,13µM,·,·
COCCn1c(C)cc(C(=O)COC(=O)CCc2ccc(S(=O)(=O)N3CCOCC3)cc2)c1C,–,15.1µM,–,–,–
CNC(=O)N(O)C1N(NC(=O)Nc2cccc3ccccc23)C(=S)SC1(C)C (stereo not given),–,–,7.08µM,–,–
O=C(/C=C/Nc1ccccc1Br)c1ccccn1,·,0.076µM,?,·,·
O=C(Nc1ccccc1)c1cccnc1N1CCCC1,–,–,–,–,–
COC(=O)C1=C(C(=O)OC)[C@@H]2N(C)c3ccccc3[C@@]23C[C@@H](C(=O)OC)N(S(=O)(=O)c2ccc(C#N)cc2)C3=N1,·,·,–[9.22 µM],·,·
Cc1nc2ccc(NC(=O)Cc3cccs3)cc2s1,3.98µM,7.57µM,?,?,2.51µM
CN(C)c1ccc(C(=O)c2ccccc2)cc1,?,11µM,–,–,3.2µM
C[C@H](NC(=O)Nc1ccccc1F)C(=O)O,–,–,?,–,–
C=C(C)OC(C)=O,·,·,–,·,·
NS(=O)(=O)c1ccc(N/N=C/c2cn(-c3ccccc3)nc2-c2ccccc2)c([N+](=O)[O-])c1,–,–,–,–,–
O=C(COC(=O)C1CCCCC1)Nc1ccccc1OC(F)F,–,24µM,–,–,–
Cc1cccc(C(=O)NC2(C(F)(F)F)N=C(c3ccccc3)N(C3CCCCC3)C2=O)c1 (stereo not given),·,–,–,·,·
CC(C)[C@H](NC(=O)c1ccccc1F)C(=O)OCC(=O)NC1CC1,·,·,·,–,·
CCCCc1nc2cc(C(=O)N3CCN(c4nc(C)cnc4C)CC3)ccc2o1,?,15µM,·,–,?
CCC(=O)N1CCc2cc(S(=O)(=O)NC(Cc3ccccc3)C(=O)NCc3ccc(F)cc3)ccc21 (stereo not given),·,–,–,·,·
Cc1cc2ncc(-c3ccc(Cl)cc3)c(N)n2n1,?,9.5µM,13µM,15µM,4µM
CCOc1ccc(/C=C2\SC(=S)NC2=O)cc1OC,–,12µM,·,–,–
CC(C)CNC(=S)NNC(=O)c1csc2c1CCC(C)C2 (stereo not given),–,–,–,–,–
CCN(CC)c1ccc(/C=C/C(=O)c2ccc(Br)cc2)cc1,–,17µM,–,–,–
CCc1ccc(NC(=O)C2CCN(c3cc(C)nc4c(-c5ccc(Cl)cc5)c(C)nn34)CC2)cc1,·,–,–,·,·
SMILES,NPC1 prom act,FLuc modulator,SMN2 splice enh,ELG1 genotox,Rab9 prom act
O=c1[nH]c(N/N=C\c2ccc3c(c2)OCO3)nc2ccccc12,0.794µM,3.79µM,8.91µM,?,0.562µM
NC(=O)C1CCN(C(=O)c2ccc3nc(N4CCCCC4)sc3c2)CC1,2.82µM,?,·,?,3.16µM
COc1ccc(CCNC(=O)CCc2c(C)c3ccc(O)c(C)c3oc2=O)cc1,·,–,·,·,·
Cc1noc(C)c1C(=O)N1CCC2(CC1)CN(c1ccccc1)C2,·,·,–,·,·
O=C(O)c1ccnc(SCC(=O)c2ccccc2)c1,–,?,–,–,–
O=C(/C=C/c1c(F)cccc1Cl)Nc1ncccn1,2.82µM,15.1µM,14.1µM,?,2.51µM
COc1ccc(NC(=O)c2ccccc2Oc2ccccc2)cc1,–,–,·,–,–
C=CCC(C)(O)c1cccc(Br)c1 (stereo not given),·,·,–,·,·
CCOc1ccc(-c2cc(C(=O)NCCc3ccc(C)cc3)c3ccccc3n2)cc1,·,1.35µM,·,·,·
Nc1ccc2nn(-c3cc([N+](=O)[O-])ccc3O)nc2c1,–,–,·,–,–
CCOC(=O)c1cnc2ccc(OC(F)(F)F)cc2c1Nc1ccccc1C(=O)O,·,?,–,·,·
N/C(=N\OC(=O)Cc1ccc(Cl)cc1)c1ccccn1,–,9.5µM,–,16µM,–
CCOc1ccc(-n2c(=O)c3c4c(sc3n(CC(=O)Nc3cccc(C(F)(F)F)c3)c2=O)CCCCC4)cc1,·,–,–,·,·
Clc1ccc(/C=N/N2CCCCC2)cc1,–,10.7µM,·,–,–
Cc1ccc(-c2cc(C(=O)O)c3ccccc3n2)c(C)c1,–,7.57µM,·,–,–
Cc1cccc(C(=O)Nc2ccc(C(=O)Nc3ccc(O)cc3)cc2)c1,–,–,·,?,–
